Measured values as given in the supplement of paper PMC10646978.
± gives the standard deviation.

How the values were obtained:
Details in all cases: modulator concentration 10 µM
[1] = tested on: RAW-Dual (murine macrophage reporter line); test: NF-kB reporter (SEAP) activity fold change vs agonist alone; higher = enhanced NF-kB activity
Method in brief: (§1)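 RAW-Dual murine macrophage reporter cells were seeded at 50 000 per well in 384-well plates and pre-incubated 1 hour at 37 °C with compound pin-transferred to 10 μM final. After 1 hour, a PRR agonist was added and cells incubated overnight. Supernatant NF-κB (SEAP, QUANTI-Blue, 620 nm absorbance) and IRF (Lucia luciferase, QUANTI-Luc, luminescence) signals were divided by the mean agonist-only control on the same plate to give fold change. Two replicate plates were averaged, with errors by propagation.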

[2] = tested on: RAW-Dual (murine macrophage reporter line); test: IRF reporter (Lucia luciferase) activity fold change vs agonist alone; higher = enhanced IRF activity
Method in brief: as §1

[3] = tested on: RAW-Dual (murine macrophage reporter line); test: viability score (confluency relative to resting cells, overnight) (fraction); higher = more viable, active = viable (0.7 or more)
Method in brief: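 RAW-Dual macrophages in 384-well plates were incubated overnight with compound, final concentration 10 μM. Confluency images from IncuCyte were processed in IncuCyte software into two masks covering all imaged wells. The viability score is each well's confluency relative to resting cells, and a compound met the cutoff when both masks exceeded 70% of resting cells.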

[4] = agonist: CpG ODN 1826 0.5 ug/mL

| Structure (SMILES) | NF-kB reporter [1, 4] | NF-kB reporter ([1]; agonist: LPS 0.1 ug/mL) | NF-kB reporter ([1]; agonist: MPLA […]) | IRF reporter ([2]; agonist: 3'3'-cGAMP 10 ug/mL) | IRF reporter ([2]; agonist: LPS 0.1 ug/mL) | IRF reporter ([2]; agonist: MPLA […]) | viability score [3] |
| --- | --- | --- | --- | --- | --- | --- | --- |
| COc1ccc(C(C)(C#N)CC#N)cc1 (configuration not stated) | 1.11 ± 0.089 | 0.941 ± 0.1 | 1.04 ± 0.1 | 1.06 ± 0.035 | 1.29 ± 0.19 | 1.47 ± 0.31 | 1.03 (active) |
| CCOC(=O)C1=C(C)NC(C)=C(C(=O)OCC)C1c1ccc(OC)cc1 | 0.973 ± 0.088 | 1.05 ± 0.066 | 1.02 ± 0.068 | 1.17 ± 0.044 | 0.867 ± 0.081 | 0.987 ± 0.27 | 0.946 (active) |
| CNCC[C@@H](Oc1cccc2ccccc12)c1cccs1 [Prestw-1708] | 0.661 ± 0.054 | 0.98 ± 0.073 | 1.18 ± 0.19 | 1.19 ± 0.076 | 1.11 ± 0.16 | 1.16 ± 0.28 | 0.384 (inactive) |
| C=C1c2cccc(O)c2C(=O)C2=C(O)[C@]3(O)C(=O)C(C(N)=O)=C(O)[C@@H](N(C)C)[C@@H]3[C@@H](O)[C@H]12.Cl | 1.16 ± 0.29 | 0.985 ± 0.064 | 0.952 ± 0.07 | 0.914 ± 0.045 | 1.22 ± 0.23 | 1.14 ± 0.13 | 0.962 (active) |
| COC(=O)C1=C(C)NC(C)=C(C(=O)OCCN2CCN(C(c3ccccc3)c3ccccc3)CC2)C1c1cccc([N+](=O)[O-])c1 (configuration not stated) | 0.231 ± 0.038 | 0.631 ± 0.07 | 0.89 ± 0.051 | 0.138 ± 0.0049 | 0.949 ± 0.11 | 1.1 ± 0.11 | 0.966 (active) |
| Cc1ccc(-n2nc(C(C)(C)C)cc2NC(=O)Nc2ccc(OCCN3CCOCC3)c3ccccc23)cc1 | 0.68 ± 0.13 | 0.658 ± 0.052 | 0.784 ± 0.077 | 1.19 ± 0.058 | 0.741 ± 0.14 | 0.844 ± 0.1 | 1.02 (active) |
| CCCOc1ccc(C=CC(=O)Nc2ccc(S(=O)(=O)Nc3ncccn3)cc2)cc1OC | 0.938 ± 0.077 | 1.03 ± 0.06 | 0.963 ± 0.092 | 0.982 ± 0.035 | 1.27 ± 0.18 | 1.11 ± 0.23 | 1.01 (active) |
| N#Cc1cc(OC2CCSC2)nc2ccccc12 (configuration not stated) | 1.04 ± 0.067 | 1.05 ± 0.095 | 1.18 ± 0.065 | 0.935 ± 0.071 | 0.959 ± 0.045 | 1.15 ± 0.16 | 1 (active) |
| COCC(C)NC(=O)c1ccc(Cl)c(Cl)c1 (configuration not stated) | 1.13 ± 0.12 | 0.926 ± 0.079 | 0.984 ± 0.043 | 0.953 ± 0.034 | 0.966 ± 0.05 | 0.992 ± 0.1 | 0.997 (active) |
| CCCCCCOc1ccc(OC(=O)c2ccc(OC)cc2)cc1 | 0.826 ± 0.073 | 0.856 ± 0.072 | 0.913 ± 0.089 | 0.95 ± 0.037 | 1.37 ± 0.21 | 1.62 ± 0.26 | 1.04 (active) |
| CC1=NN(c2ccc(S(N)(=O)=O)cc2)C(=O)C1=Cc1ccc(C)s1 | 1.09 ± 0.074 | 1.08 ± 0.072 | 1.33 ± 0.14 | 0.868 ± 0.033 | 1.86 ± 0.15 | 1.54 ± 0.14 | 0.981 (active) |
| CC(=O)ON=C1C(C)=C(C#N)C2C1C2(C)C (configuration not stated) | 1.2 ± 0.096 | 1.01 ± 0.26 | 0.874 ± 0.32 | 0.718 ± 0.18 | 0.871 ± 0.25 | 0.857 ± 0.33 | 1.01 (active) |
| FC(F)(F)c1ccnc(NC2CCN(c3ncnc4c3CCCC4)CC2)n1 | 0.884 ± 0.083 | 1.35 ± 0.11 | 1.86 ± 0.081 | 1.21 ± 0.069 | 1.65 ± 0.16 | 1.59 ± 0.18 | 0.318 (inactive) |
| COc1ccccc1OCC(O)COC(N)=O (configuration not stated) | 1.56 ± 0.26 | 1.28 ± 0.17 | 0.938 ± 0.058 | 0.93 ± 0.041 | 1.49 ± 0.15 | 1.21 ± 0.12 | 0.985 (active) |
| c1ccc(CC(=NNc2ccccc2)c2ccc(-c3ccccc3)cc2)cc1 | 0.855 ± 0.091 | 0.879 ± 0.069 | 1.07 ± 0.11 | 0.657 ± 0.028 | 1.3 ± 0.2 | 1.35 ± 0.28 | 1.03 (active) |
| COC(=O)CSc1nc(O)c2c(C)c(C)sc2n1 | 0.808 ± 0.077 | 0.829 ± 0.04 | 1.03 ± 0.1 | 0.984 ± 0.046 | 1.49 ± 0.093 | 1.55 ± 0.19 | 1.01 (active) |
| CC(O)(P(=O)(O)O)P(=O)(O)O | 0.76 ± 0.033 | 0.997 ± 0.1 | 1.08 ± 0.079 | 0.956 ± 0.069 | 1.14 ± 0.27 | 1.26 ± 0.4 | 0.98 (active) |
| O=C(NCCCn1ccc2cccnc21)c1ccccc1C(F)(F)F | 0.946 ± 0.091 | 1.1 ± 0.092 | 1.03 ± 0.18 | 1.06 ± 0.056 | 1.16 ± 0.1 | 1.45 ± 0.15 | 0.978 (active) |
| COc1cc2c(Oc3ccc(NC(=O)C4(C(=O)Nc5ccc(F)cc5)CC4)cc3F)ccnc2cc1OCCCN1CCOCC1 | 0.179 ± 0.0098 | 0.146 ± 0.013 | 0.238 ± 0.011 | 0.0512 ± 0.015 | 0.0684 ± 0.0041 | 0.138 ± 0.025 | 0.136 (inactive) |
| CC(=O)N1CCC(C(=O)N2CCOCC2CN(C)C)CC1.O=CO (configuration not stated) | 0.979 ± 0.11 | 1.08 ± 0.17 | 0.924 ± 0.064 | 0.992 ± 0.08 | 1.13 ± 0.089 | 1.06 ± 0.082 | 0.992 (active) |
| Clc1cccc(C=Cc2nn3c(Cc4ccccc4)nnc3s2)c1 | 0.885 ± 0.04 | 0.927 ± 0.092 | 1.12 ± 0.06 | 0.86 ± 0.039 | 1.35 ± 0.24 | 1.44 ± 0.43 | 0.987 (active) |
| O=C1CN(C(=O)c2cc3ccccc3o2)c2ccccc2N1 | 1.1 ± 0.35 | 1.01 ± 0.052 | 1.21 ± 0.1 | 0.992 ± 0.035 | 1.03 ± 0.14 | 1.1 ± 0.14 | 0.998 (active) |
| Cc1cc(CCNS(=O)(=O)c2cccc(C(F)(F)F)c2)nn1C | 0.898 ± 0.068 | 0.995 ± 0.1 | 0.988 ± 0.06 | 0.96 ± 0.06 | 0.961 ± 0.097 | 1 ± 0.23 | 1 (active) |
| COc1ccc(C=C(NC(=O)c2cc(OC)c(OC)c(OC)c2)C(=O)NC(C(=O)O)C(C)C)c(OC)c1 (configuration not stated) | 1.01 ± 0.091 | 0.985 ± 0.055 | 0.934 ± 0.11 | 0.908 ± 0.031 | 1.23 ± 0.18 | 1.04 ± 0.29 | 1.02 (active) |
| Cc1ccc(N2C(=O)C(Cl)=C(Nc3cccc(C)c3C)C2=O)cc1Cl | 0.739 ± 0.062 | 0.897 ± 0.064 | 1.28 ± 0.053 | 0.549 ± 0.063 | 0.954 ± 0.039 | 1.63 ± 0.21 | 0.995 (active) |
| CCC(C)NS(=O)(=O)c1ccc([N+](=O)[O-])cc1 (configuration not stated) | 1.13 ± 0.11 | 1.05 ± 0.075 | 0.977 ± 0.034 | 0.883 ± 0.05 | 1.13 ± 0.1 | 1.18 ± 0.14 | 0.998 (active) |
